# From article PMC11062922 (Nature Chemical Biology, 2023)
# Where two headings read alike, the source gives them in different places.
# Key:
# LATS1 = conditions: read-out: apparent Kd, n = 1
# PAK4 = conditions: read-out: apparent Kd, n = 1
# [1] = compound concentrations:100 nM and 1000 nM (sheet 'Lestaurtinib' of Supplementary Table 1),run:Lestaurtinib_02572_R1,Plate:MR015
# [2] = compound concentrations:100 nM and 1000 nM (sheet 'Lestaurtinib' of Supplementary Table 1),run:Lestaurtinib_02572_R2,Plate:MR015
# [3] = compound concentrations:100 nM and 1000 nM (sheet 'Lestaurtinib' of Supplementary Table 1),run:Lestaurtinib_02584_R2,Plate:MR017
# [4] = compound concentrations:100 nM and 1000 nM (sheet 'Lestaurtinib' of Supplementary Table 1),run:Lestaurtinib_02601_R2,Plate:MR018
# [5] = compound concentrations:100 nM and 1000 nM (sheet 'Lestaurtinib' of Supplementary Table 1),run:Lestaurtinib_02601_R3,Plate:MR018
# [6] = compound concentrations:100 nM and 1000 nM (sheet 'Lestaurtinib' of Supplementary Table 1),run:Lestaurtinib_02606_R1,Plate:MR019
# [7] = compound concentrations:100 nM and 1000 nM (sheet 'Lestaurtinib' of Supplementary Table 1),run:Lestaurtinib_02624_R1,Plate:MR020
# [8] = compound concentrations:100 nM and 1000 nM (sheet 'Lestaurtinib' of Supplementary Table 1),run:Lestaurtinib_02624_R2,Plate:MR020
# [9] = compound concentrations:100 nM and 1000 nM (sheet 'Lestaurtinib' of Supplementary Table 1),run:Lestaurtinib_02724_R1,Plate:MR021
# [10] = compound concentrations:100 nM and 1000 nM (sheet 'Lestaurtinib' of Supplementary Table 1),run:Lestaurtinib_02724_R3,Plate:MR021
# [11] = compound concentrations:100 nM and 1000 nM (sheet 'Lestaurtinib' of Supplementary Table 1),run:Lestaurtinib_02741_R2,Plate:MR023
# [12] = compound concentrations:100 nM and 1000 nM (sheet 'Lestaurtinib' of Supplementary Table 1),run:Lestaurtinib_02748_R1,Plate:MR024
# [13] = compound concentrations:100 nM and 1000 nM (sheet 'Lestaurtinib' of Supplementary Table 1),run:Lestaurtinib_02765_R1,Plate:MR026
# [14] = compound concentrations:100 nM and 1000 nM (sheet 'Lestaurtinib' of Supplementary Table 1),run:Lestaurtinib_02765_R2,Plate:MR026
# [15] = compound concentrations:100 nM and 1000 nM (sheet 'Lestaurtinib' of Supplementary Table 1),run:Lestaurtinib_02765_R3,Plate:MR026
substance,measurement,setting,value
Lestaurtinib,potency estimated from few doses,LATS1; [1],18 nM
same,potency estimated from few doses,LATS1; [2],23.5 nM
same,potency estimated from few doses,"LATS1; compound concentrations:100 nM and 1000 nM (sheet 'Lestaurtinib' of Supplementary Table 1),run:Lestaurtinib_02572_R3,Plate:MR015",22.5 nM
same,potency estimated from few doses,"LATS1; compound concentrations:100 nM and 1000 nM (sheet 'Lestaurtinib' of Supplementary Table 1),run:Lestaurtinib_02577_R1,Plate:MR016",36.6 nM
same,potency estimated from few doses,"LATS1; compound concentrations:100 nM and 1000 nM (sheet 'Lestaurtinib' of Supplementary Table 1),run:Lestaurtinib_02577_R2,Plate:MR016",51.4 nM
same,potency estimated from few doses,"LATS1; compound concentrations:100 nM and 1000 nM (sheet 'Lestaurtinib' of Supplementary Table 1),run:Lestaurtinib_02577_R3,Plate:MR016",63.8 nM
same,potency estimated from few doses,LATS1; [3],50.1 nM
same,potency estimated from few doses,"LATS1; compound concentrations:100 nM and 1000 nM (sheet 'Lestaurtinib' of Supplementary Table 1),run:Lestaurtinib_02584_R3,Plate:MR017",45.2 nM
same,potency estimated from few doses,LATS1; [4],79.1 nM
same,potency estimated from few doses,LATS1; [5],55.9 nM
same,potency estimated from few doses,LATS1; [6],39.1 nM
same,potency estimated from few doses,"LATS1; compound concentrations:100 nM and 1000 nM (sheet 'Lestaurtinib' of Supplementary Table 1),run:Lestaurtinib_02606_R2,Plate:MR019",35.8 nM
same,potency estimated from few doses,LATS1; [7],25.8 nM
same,potency estimated from few doses,LATS1; [8],40.9 nM
same,potency estimated from few doses,"LATS1; compound concentrations:100 nM and 1000 nM (sheet 'Lestaurtinib' of Supplementary Table 1),run:Lestaurtinib_02624_R3,Plate:MR020",38.9 nM
same,potency estimated from few doses,LATS1; [9],13.4 nM
same,potency estimated from few doses,LATS1; [10],13.2 nM
same,potency estimated from few doses,LATS1; [11],27 nM
same,potency estimated from few doses,LATS1; [12],36.2 nM
same,potency estimated from few doses,"LATS1; compound concentrations:100 nM and 1000 nM (sheet 'Lestaurtinib' of Supplementary Table 1),run:Lestaurtinib_02748_R3,Plate:MR024",56.4 nM
same,potency estimated from few doses,"LATS1; compound concentrations:100 nM and 1000 nM (sheet 'Lestaurtinib' of Supplementary Table 1),run:Lestaurtinib_02752_R1,Plate:MR025",27.3 nM
same,potency estimated from few doses,"LATS1; compound concentrations:100 nM and 1000 nM (sheet 'Lestaurtinib' of Supplementary Table 1),run:Lestaurtinib_02752_R2,Plate:MR025",32.9 nM
same,potency estimated from few doses,"LATS1; compound concentrations:100 nM and 1000 nM (sheet 'Lestaurtinib' of Supplementary Table 1),run:Lestaurtinib_02752_R3,Plate:MR025",52.3 nM
same,potency estimated from few doses,LATS1; [13],40.4 nM
same,potency estimated from few doses,LATS1; [14],48.6 nM
same,potency estimated from few doses,LATS1; [15],66.7 nM
same,potency estimated from few doses,"LATS1; compound concentrations:100 nM and 1000 nM (sheet 'Lestaurtinib' of Supplementary Table 1),run:Lestaurtinib_02768_R1,Plate:MR028",31.7 nM
same,potency estimated from few doses,"LATS1; compound concentrations:100 nM and 1000 nM (sheet 'Lestaurtinib' of Supplementary Table 1),run:Lestaurtinib_02795_R1,Plate:MR022",15.1 nM
same,potency estimated from few doses,"LATS1; compound concentrations:100 nM and 1000 nM (sheet 'Lestaurtinib' of Supplementary Table 1),run:Lestaurtinib_02795_R3,Plate:MR022",46.9 nM
same,potency estimated from few doses,"LATS1; compound concentrations:100 nM and 1000 nM (sheet 'Lestaurtinib' of Supplementary Table 1),run:Lestaurtinib_02802_R1,Plate:MR029",38.6 nM
same,potency estimated from few doses,"LATS1; compound concentrations:100 nM and 1000 nM (sheet 'Lestaurtinib' of Supplementary Table 1),run:Lestaurtinib_02802_R2,Plate:MR029",26 nM
same,potency estimated from few doses,"LATS1; compound concentrations:100 nM and 1000 nM (sheet 'Lestaurtinib' of Supplementary Table 1),run:Lestaurtinib_02896_R1,Plate:MR030",15.1 nM
same,potency estimated from few doses,"LATS1; compound concentrations:100 nM and 1000 nM (sheet 'Lestaurtinib' of Supplementary Table 1),run:Lestaurtinib_02896_R2,Plate:MR030",27.9 nM
same,potency estimated from few doses,"LATS1; compound concentrations:100 nM and 1000 nM (sheet 'Lestaurtinib' of Supplementary Table 1),run:Lestaurtinib_03172_R1,Plate:MR031",40.9 nM
same,potency estimated from few doses,"LATS1; compound concentrations:100 nM and 1000 nM (sheet 'Lestaurtinib' of Supplementary Table 1),run:Lestaurtinib_03172_R2,Plate:MR031",32.7 nM
same,potency estimated from few doses,"LATS1; compound concentrations:100 nM and 1000 nM (sheet 'Lestaurtinib' of Supplementary Table 1),run:Lestaurtinib_03172_R3,Plate:MR031",30.1 nM
same,potency estimated from few doses,"LATS1; compound concentrations:100 nM and 1000 nM (sheet 'Lestaurtinib' of Supplementary Table 1),run:Lestaurtinib_03252_R1,Plate:MR032",41.1 nM
same,potency estimated from few doses,"LATS1; compound concentrations:100 nM and 1000 nM (sheet 'Lestaurtinib' of Supplementary Table 1),run:Lestaurtinib_03260_R2,Plate:MR033",66 nM
same,potency estimated from few doses,"LATS1; compound concentrations:100 nM and 1000 nM (sheet 'Lestaurtinib' of Supplementary Table 1),run:Lestaurtinib_03260_R3,Plate:MR033",57.8 nM
same,potency estimated from few doses,"PAK4; compound concentrations:100 nM and 1000 nM (sheet 'Lestaurtinib' of Supplementary Table 1),run:Lestaurtinib_02339_R1,Plate:MR001",32.7 nM
same,potency estimated from few doses,"PAK4; compound concentrations:100 nM and 1000 nM (sheet 'Lestaurtinib' of Supplementary Table 1),run:Lestaurtinib_02339_R2,Plate:MR001",36.1 nM
same,potency estimated from few doses,"PAK4; compound concentrations:100 nM and 1000 nM (sheet 'Lestaurtinib' of Supplementary Table 1),run:Lestaurtinib_02364_R1,Plate:MR002",32 nM
same,potency estimated from few doses,"PAK4; compound concentrations:100 nM and 1000 nM (sheet 'Lestaurtinib' of Supplementary Table 1),run:Lestaurtinib_02364_R2,Plate:MR002",32.9 nM
same,potency estimated from few doses,"PAK4; compound concentrations:100 nM and 1000 nM (sheet 'Lestaurtinib' of Supplementary Table 1),run:Lestaurtinib_02364_R3,Plate:MR002",35.1 nM
same,potency estimated from few doses,"PAK4; compound concentrations:100 nM and 1000 nM (sheet 'Lestaurtinib' of Supplementary Table 1),run:Lestaurtinib_02367_R1,Plate:MR003",29.7 nM
same,potency estimated from few doses,"PAK4; compound concentrations:100 nM and 1000 nM (sheet 'Lestaurtinib' of Supplementary Table 1),run:Lestaurtinib_02367_R2,Plate:MR003",33.6 nM
same,potency estimated from few doses,"PAK4; compound concentrations:100 nM and 1000 nM (sheet 'Lestaurtinib' of Supplementary Table 1),run:Lestaurtinib_02367_R3,Plate:MR003",35.8 nM
same,potency estimated from few doses,"PAK4; compound concentrations:100 nM and 1000 nM (sheet 'Lestaurtinib' of Supplementary Table 1),run:Lestaurtinib_02381_R1,Plate:MR004",31 nM
same,potency estimated from few doses,"PAK4; compound concentrations:100 nM and 1000 nM (sheet 'Lestaurtinib' of Supplementary Table 1),run:Lestaurtinib_02381_R3,Plate:MR004",30 nM
same,potency estimated from few doses,"PAK4; compound concentrations:100 nM and 1000 nM (sheet 'Lestaurtinib' of Supplementary Table 1),run:Lestaurtinib_02407_R2,Plate:MR005",28.6 nM
same,potency estimated from few doses,"PAK4; compound concentrations:100 nM and 1000 nM (sheet 'Lestaurtinib' of Supplementary Table 1),run:Lestaurtinib_02407_R3,Plate:MR005",34.5 nM
same,potency estimated from few doses,"PAK4; compound concentrations:100 nM and 1000 nM (sheet 'Lestaurtinib' of Supplementary Table 1),run:Lestaurtinib_02422_R1,Plate:MR006",44.2 nM
same,potency estimated from few doses,"PAK4; compound concentrations:100 nM and 1000 nM (sheet 'Lestaurtinib' of Supplementary Table 1),run:Lestaurtinib_02422_R2,Plate:MR006",20.2 nM
same,potency estimated from few doses,"PAK4; compound concentrations:100 nM and 1000 nM (sheet 'Lestaurtinib' of Supplementary Table 1),run:Lestaurtinib_02438_R2,Plate:MR008",30.6 nM
same,potency estimated from few doses,"PAK4; compound concentrations:100 nM and 1000 nM (sheet 'Lestaurtinib' of Supplementary Table 1),run:Lestaurtinib_02443_R2,Plate:MR009",31.9 nM
same,potency estimated from few doses,"PAK4; compound concentrations:100 nM and 1000 nM (sheet 'Lestaurtinib' of Supplementary Table 1),run:Lestaurtinib_02443_R3,Plate:MR009",33.2 nM
same,potency estimated from few doses,"PAK4; compound concentrations:100 nM and 1000 nM (sheet 'Lestaurtinib' of Supplementary Table 1),run:Lestaurtinib_02482_R2,Plate:MR011",36.2 nM
same,potency estimated from few doses,"PAK4; compound concentrations:100 nM and 1000 nM (sheet 'Lestaurtinib' of Supplementary Table 1),run:Lestaurtinib_02487_R2,Plate:MR012",38.6 nM
same,potency estimated from few doses,"PAK4; compound concentrations:100 nM and 1000 nM (sheet 'Lestaurtinib' of Supplementary Table 1),run:Lestaurtinib_02487_R3,Plate:MR012",39.1 nM
same,potency estimated from few doses,"PAK4; compound concentrations:100 nM and 1000 nM (sheet 'Lestaurtinib' of Supplementary Table 1),run:Lestaurtinib_02496_R1,Plate:MR013",33 nM
same,potency estimated from few doses,"PAK4; compound concentrations:100 nM and 1000 nM (sheet 'Lestaurtinib' of Supplementary Table 1),run:Lestaurtinib_02496_R2,Plate:MR013",30.6 nM
same,potency estimated from few doses,"PAK4; compound concentrations:100 nM and 1000 nM (sheet 'Lestaurtinib' of Supplementary Table 1),run:Lestaurtinib_02496_R3,Plate:MR013",35.4 nM
same,potency estimated from few doses,"PAK4; compound concentrations:100 nM and 1000 nM (sheet 'Lestaurtinib' of Supplementary Table 1),run:Lestaurtinib_02566_R1,Plate:MR014",27.9 nM
same,potency estimated from few doses,"PAK4; compound concentrations:100 nM and 1000 nM (sheet 'Lestaurtinib' of Supplementary Table 1),run:Lestaurtinib_02566_R2,Plate:MR014",31 nM
same,potency estimated from few doses,"PAK4; compound concentrations:100 nM and 1000 nM (sheet 'Lestaurtinib' of Supplementary Table 1),run:Lestaurtinib_02566_R3,Plate:MR014",38.2 nM
same,potency estimated from few doses,PAK4; [1],26.1 nM
same,potency estimated from few doses,PAK4; [2],37.9 nM
same,potency estimated from few doses,PAK4; [3],27.4 nM
same,potency estimated from few doses,"PAK4; compound concentrations:100 nM and 1000 nM (sheet 'Lestaurtinib' of Supplementary Table 1),run:Lestaurtinib_02601_R1,Plate:MR018",32.9 nM
same,potency estimated from few doses,PAK4; [4],36.5 nM
same,potency estimated from few doses,PAK4; [5],32.3 nM
same,potency estimated from few doses,PAK4; [6],35.4 nM
same,potency estimated from few doses,"PAK4; compound concentrations:100 nM and 1000 nM (sheet 'Lestaurtinib' of Supplementary Table 1),run:Lestaurtinib_02606_R3,Plate:MR019",35.6 nM
same,potency estimated from few doses,PAK4; [7],26.1 nM
same,potency estimated from few doses,PAK4; [8],31 nM
same,potency estimated from few doses,PAK4; [9],32.9 nM
same,potency estimated from few doses,PAK4; [10],33 nM
same,potency estimated from few doses,"PAK4; compound concentrations:100 nM and 1000 nM (sheet 'Lestaurtinib' of Supplementary Table 1),run:Lestaurtinib_02741_R1,Plate:MR023",38.6 nM
same,potency estimated from few doses,PAK4; [11],39.4 nM
same,potency estimated from few doses,"PAK4; compound concentrations:100 nM and 1000 nM (sheet 'Lestaurtinib' of Supplementary Table 1),run:Lestaurtinib_02741_R3,Plate:MR023",35.6 nM
same,potency estimated from few doses,PAK4; [12],30.4 nM
same,potency estimated from few doses,PAK4; [13],29.8 nM
same,potency estimated from few doses,PAK4; [14],36.5 nM
same,potency estimated from few doses,PAK4; [15],36.5 nM
same,potency estimated from few doses,"PAK4; compound concentrations:100 nM and 1000 nM (sheet 'Lestaurtinib' of Supplementary Table 1),run:Lestaurtinib_02766_R1,Plate:MR027",27.8 nM
